Sfp inh: qHTS Assay for Inhibitors of Bacillus subtilis Sfp phosphopantetheinyl transferase (PPTase); Biochemical Sfp PPTase activity, qHTS; Potency, µM, hits mostly inhibitors; actives 3.5% (n = 310,000); 4'-phosphopantetheinyl transferase ffp (Bacillus subtilis), Q9F4F7;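 also: the enzyme is Sfp with the accession as filed and its product quenches rhodamine fluorescence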
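Reaction rates are the 30-min fluorescence difference (ex 525, em 598 nm) in wells containing 15 nM Sfp, 5 uM rhodamine-CoA and 12.5 uM BHQ-2-YbbR at pH 7.6 with 10 mM MgCl2.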
BAZ2B block: qHTS Assay for Inhibitors of BAZ2B; Bromodomain adjacent to zinc finger domain protein 2B (Homo sapiens), Q9UIF8; AlphaScreen BAZ2B-H3K14Ac peptide displacement; Potency, µM (top dose mostly 114 µM), most hits filed as inhibitors; actives 4.4% (n = 360,000); also: nearly all actives have a fitted effect of over 60% in size
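Protein-peptide AlphaScreen: BAZ2B 50 nM, b-H3K14Ac 50 nM, 1x PBS pH 7.4 + 0.01% Tween-20. Preincubation 30 min RT; cpd 30 min RT (top 110 uM); beads 20 min RT, light-protected.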
TDP1 block: qHTS Assay for Inhibitors of Tyrosyl-DNA Phosphodiesterase (TDP1); Tyrosyl-DNA phosphodiesterase 1 (Homo sapiens), Q9NUW8; recombinant TDP1, AlphaScreen DNA substrate cleavage; actives 0.28% (n = 350,000); Potency, µM (doses to about 130 µM), hits mostly inhibitors; also: nearly all actives have a fitted effect of over 40% in size
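Steps: enzyme plus compound, 15 min RT; add biotin/phosphotyrosine-FITC oligonucleotide (15 nM final), react 5 min; add donor/acceptor beads (10 ug/ml final), 10 min; read AlphaScreen. Tdp1 at 1 nM final.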
JMJD2A Tudor: qHTS Assay for Inhibitors of JMJD2A-Tudor Domain. AlphaScreen JMJD2A-Tudor / H3K4me3 peptide binding. Potency, µM (top dose mostly 114 µM), most hits filed as inhibitors. actives 4.4% (n = 390,000); also: nearly all actives have a fitted effect of over 50% in size
HP1b binding inh: HTS for Inhibitors of HP1-beta Chromodomain Interactions with Methylated Histone Tails; Chromobox protein homolog 1 (Homo sapiens), P83916; AlphaScreen HP1-beta / biotin-H3K9me3 peptide binding; Potency, µM (highest dose often 114 µM), hits mostly inhibitors; actives 0.56% (n = 390,000); also: nearly all actives have a fitted effect of over 70% in size
Target sequence (P83916 whole entry, looked up): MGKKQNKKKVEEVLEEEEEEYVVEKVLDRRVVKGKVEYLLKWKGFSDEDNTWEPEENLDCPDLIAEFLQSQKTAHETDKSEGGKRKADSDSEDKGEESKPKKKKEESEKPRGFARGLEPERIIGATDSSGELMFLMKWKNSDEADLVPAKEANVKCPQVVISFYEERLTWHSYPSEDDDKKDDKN
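HP1-beta protein (50 nM final) preincubated 30 min at room temperature with biotinylated H3(1-18)K9me3 peptide (50 nM) in PBS pH 7.4, 0.01% Tween-20, then compound added for 30 min. AlphaScreen streptavidin donor/nickel chelate acceptor beads (10 ug/mL final), 30 min dark, luminescence read.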
G9a block: qHTS Assay for Inhibitors of Histone Lysine Methyltransferase G9a; Potency, µM (titrated, usually from 102 µM), actives largely listed as inhibitors; AID 504332, 2011; G9a H3K9 monomethylation, AlphaScreen, 2 h; actives 8.8% (n = 350,000); Histone-lysine N-methyltransferase EHMT2 (Homo sapiens), Q96KQ7; also: nearly all actives have a fitted effect of over 75% in size
Target sequence (Q96KQ7 913-1193 limits assumed): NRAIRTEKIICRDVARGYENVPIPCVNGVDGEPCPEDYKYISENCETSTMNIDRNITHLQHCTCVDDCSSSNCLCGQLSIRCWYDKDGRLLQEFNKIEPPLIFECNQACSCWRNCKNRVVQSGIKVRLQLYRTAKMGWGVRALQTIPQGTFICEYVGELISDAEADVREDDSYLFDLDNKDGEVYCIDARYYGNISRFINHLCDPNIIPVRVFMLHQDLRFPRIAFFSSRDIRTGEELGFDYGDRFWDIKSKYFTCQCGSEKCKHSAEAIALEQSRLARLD
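Quantitative HTS format: methyltransferase activity on a biotin-tagged H3K9 peptide is measured by AlphaScreen, using a rabbit anti-monomethyl-H3K9 antibody with streptavidin donor and anti-IgG acceptor beads. Final levels are 20 nM enzyme, 500 nM peptide, 20 uM SAM; 2 h RT.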
Of the large screens only hits and unclear results are named; the others gave an inactive call. An excerpt weighted towards active compounds, which were near 12% of everything screened. Calls follow the shape of the dose curve; as a rule, active = well fitted curve in the direction sought with a large enough effect; inconclusive = small, poorly fitted or top-dose-only effect, or another doubt; inactive = no such curve, though single readings can be large; an effect the other way counts as inactive or inconclusive.

Cc1c(C(=O)NCc2cccnc2)sc2nc(-c3ccccc3)cn12	none (no result: TDP1 block)
CCN(CC)CCNC(=O)c1cc(-c2ccco2)nc2ccccc12	JMJD2A Tudor 63µM, G9a block 32µM
CN(Cc1cccs1)S(=O)(=O)c1ccc(Cl)cc1F	none (no result: Sfp inh)
O=C1/C(=C\c2cccnc2)CCc2ccccc21	none
COc1cccc(C(=O)Nc2cc(Cl)c(O)c(Cl)c2)c1	G9a block 44.7µM
c1cnc(N2CCN(Cc3c[nH]c4ccccc34)CC2)nc1	G9a block inconclusive
CSc1ccc(S(=O)(=O)NCC(=O)OCC(=O)N2CCCC2=O)cc1[N+](=O)[O-]	G9a block inconclusive (no result: Sfp inh)
O=C(CCC1CCCC1)N1CCC(N2CCCCCC2)CC1	BAZ2B block 56µM, JMJD2A Tudor 4µM, HP1b binding inh inconclusive, G9a block inconclusive
COc1ccc(NC2CCCN(C(=O)c3cccc(N4CCNC4=O)c3)C2)cc1 (configuration not stated)	G9a block 40µM
CCOc1cccc(C(=O)NC(=S)NCc2cccnc2)c1	none
Cc1cc(C)nc(NC(=O)Cc2ccc(Br)cc2)n1	none
COc1ccc([C@@H]2CC=C(C(=O)O)CN2S(=O)(=O)c2ccc(C)cc2)cc1OC	none (no result: Sfp inh)
CC1CN(C(=S)SCC(=O)c2ccc([N+](=O)[O-])cc2)CC(C)O1 (configuration not stated)	BAZ2B block inconclusive, G9a block 14.1µM (no result: TDP1 block)
Cc1ncc(N=Nc2ccccc2Cl)c(-c2ccccc2)n1	BAZ2B block 11µM, JMJD2A Tudor 50µM, HP1b binding inh 16µM, G9a block inconclusive
O=C(COC(=O)c1ncc(Cl)c(Cl)c1Cl)NC1CCCCCC1	G9a block 40µM (no result: Sfp inh)
C[C@H](NC(=O)c1[nH]cnc1C(=O)Nc1ccccc1)c1ccccc1	none (no result: Sfp inh)
COc1ccc(O)c(/C=N/c2sc(C)c(C)c2C#N)c1	Sfp inh inconclusive, JMJD2A Tudor 79.4µM, HP1b binding inh inconclusive, G9a block inconclusive
Cc1ccc(CNC(=O)CCCOc2cc(=O)n(C)c3ccccc23)o1	Sfp inh 22.4µM, G9a block inconclusive
CCNC(=O)/C(C#N)=C/c1c(N(Cc2ccccc2)Cc2ccccc2)nc2ccccn2c1=O	JMJD2A Tudor inconclusive
CC(=O)Oc1ccc(OC(C)=O)c(SCCCCCN2CCOCC2)c1	Sfp inh 79µM, HP1b binding inh inconclusive
O=C(O)c1cc(-c2ccccc2)n(-c2ccccc2)n1	JMJD2A Tudor inconclusive, G9a block inconclusive
CN(CC(=O)Nc1ccc(F)cc1)C(=O)COC(=O)CNC(=O)c1ccc(Cl)cc1Cl	none (no result: Sfp inh)
CCCNC(=O)c1ccc(N2CCC3(CC2)CC(c2ccccc2)=NO3)c(N)c1	none (no result: TDP1 block, G9a block)
COc1ccc(C2C3=C(N=CN(CCN4CCOCC4)C3N)Oc3ccccc32)cc1OC (configuration not stated)	none (no result: Sfp inh, BAZ2B block, HP1b binding inh, G9a block)
CCc1ccc(OCC(O)CN2CCN(c3ccc(OC)cc3)CC2)cc1 (configuration not stated)	BAZ2B block 71µM, JMJD2A Tudor 35µM, G9a block 10µM (no result: TDP1 block)
COc1ccc(-n2nnc3c(SC(C(C)=O)C(=O)N(C)C)ncnc32)cc1 (configuration not stated)	Sfp inh 17.8µM, HP1b binding inh inconclusive (no result: G9a block)
CCCC(=O)Nc1nc(C)c(-c2csc(Nc3ccccc3C)n2)s1	Sfp inh 20µM, BAZ2B block inconclusive, JMJD2A Tudor inconclusive, G9a block 11µM
COc1ccccc1C(=O)NNC(=O)C1CCN(C(=O)OC(C)(C)C)CC1	none
OC(COC(c1ccc(F)cc1)c1ccc(F)cc1)CN1CCc2ccccc2C1 (configuration not stated)	BAZ2B block 45µM, JMJD2A Tudor 18µM, HP1b binding inh inconclusive, G9a block 4.5µM
O=[N+]([O-])c1cnccc1Nc1ccc(Cl)cc1	G9a block inconclusive
CC(=O)CSc1nnc(CN2C(=O)CSc3ccc(C(F)(F)F)cc32)n1C	G9a block 45µM
Cc1nc(SC2CC(=O)N(c3ccccc3)C2=O)n[nH]1 (configuration not stated)	Sfp inh 16µM, BAZ2B block inconclusive, JMJD2A Tudor inconclusive, HP1b binding inh inconclusive (no result: G9a block)

Source: PubChem (National Center for Advancing Translational Sciences (NCATS))
